# Entries with a potency or affinity are not part of this list.
# Key:
# Klebsiella pneumoniae = conditions: Concentration 20 uM; ASSAY_TEST Inhibition of Bacterial Growth; detection method Absorption (OD600); MEDIA CAMHB; plate type 384well; NBS; CORNING #3640; time 18 hr
# Candida albicans = conditions: 20 µM
# Cryptococcus neoformans = conditions: Concentration 20 uM; ASSAY_TEST Inhibition of Fungal Growth; detection method Resazurin; Absorption (OD600-OD570); plate type 384well; NBS; CORNING #3640
compound,measurement,setting,value
Brc1c(NC2=NCCN2)ccc2nccnc12 [BRIMONIDINE],Inhibition,Klebsiella pneumoniae,7.83%
same,Inhibition,Candida albicans,3.99%
same,Inhibition,Cryptococcus neoformans,-1.44%
CCN(C(C)=O)c1cccc(-c2ccnc3c(C#N)cnn23)c1 [ZALEPLON],Inhibition,Klebsiella pneumoniae,6.53%
same,Inhibition,Candida albicans,-0.36%
same,Inhibition,Cryptococcus neoformans,-1.32%
CCOC(=O)c1ncn2c1CN(C)C(=O)c1cc(F)ccc1-2 [FLUMAZENIL],Inhibition,Klebsiella pneumoniae,-2%
same,Inhibition,Candida albicans,0.3%
same,Inhibition,Cryptococcus neoformans,-8.54%
Nc1nc2ccc(Cl)cc2c2nc(-c3ccco3)nn12 [CGS-15943],Inhibition,Klebsiella pneumoniae,10.58%
same,Inhibition,Candida albicans,6.09%
same,Inhibition,Cryptococcus neoformans,-14.37%
CC(C)NCC(O)COc1cccc2[nH]ccc12 (stereo not given) [PINDOLOL],Inhibition,Klebsiella pneumoniae,17.1%
same,Inhibition,Candida albicans,3.5%
same,Inhibition,Cryptococcus neoformans,-9.82%
CS(=O)(=O)O.O=C(O[C@@H]1C[C@@H]2C[C@H]3C[C@H](C1)N2CC3=O)c1c[nH]c2ccccc12,Inhibition,Klebsiella pneumoniae,8.46%
same,Inhibition,Candida albicans,2.39%
same,Inhibition,Cryptococcus neoformans,1.75%
Cl.O[C@@H]1CCCC[C@H]1N1CCC(c2ccccc2)CC1,Inhibition,Klebsiella pneumoniae,4.06%
same,Inhibition,Candida albicans,3.46%
same,Inhibition,Cryptococcus neoformans,-7.38%
Cl.N=C(N)NC(=O)c1nc(Cl)c(N)nc1N.O.O [AMILORIDE HYDROCHLORIDE],Inhibition,Klebsiella pneumoniae,12.19%
same,Inhibition,Candida albicans,4.98%
same,Inhibition,Cryptococcus neoformans,-6.3%
c1cncc([C@@H]2CCCN2)c1 [NORNICOTINE],Inhibition,Klebsiella pneumoniae,9.44%
same,Inhibition,Candida albicans,3.55%
same,Inhibition,Cryptococcus neoformans,-7.65%
c1ccc2c3c([nH]c2c1)CNCC3 [TRYPTOLINE],Inhibition,Klebsiella pneumoniae,13.54%
same,Inhibition,Candida albicans,3.92%
same,Inhibition,Cryptococcus neoformans,-5.61%
COc1cc([C@@H]2c3cc4c(cc3[C@H](O)[C@H]3COC(=O)[C@H]23)OCO4)cc(OC)c1OC [PODOFILOX],Inhibition,Klebsiella pneumoniae,15.68%
same,Inhibition,Candida albicans,0.66%
same,Inhibition,Cryptococcus neoformans,-1.83%
CN1[C@@H](CC(=O)c2ccccc2)CCC[C@H]1C[C@H](O)c1ccccc1.Cl [LOBELINE HYDROCHLORIDE],Inhibition,Klebsiella pneumoniae,19.91%
same,Inhibition,Candida albicans,2.98%
same,Inhibition,Cryptococcus neoformans,-5.47%
Cl.O.Oc1cc2c(cc1O)[C@H]1c3ccccc3CN[C@@H]1CC2,Inhibition,Klebsiella pneumoniae,11.23%
same,Inhibition,Candida albicans,1.34%
same,Inhibition,Cryptococcus neoformans,-4.18%
O=C(O)CCCc1ccc(N(CCCl)CCCl)cc1 [CHLORAMBUCIL],Inhibition,Klebsiella pneumoniae,9.18%
same,Inhibition,Candida albicans,2.65%
same,Inhibition,Cryptococcus neoformans,0.85%
CN(C)CCc1c[nH]c2ccc(Cn3cncn3)cc12.O=C(O)c1ccccc1 [RIZATRIPTAN BENZOATE],Inhibition,Klebsiella pneumoniae,7.74%
same,Inhibition,Candida albicans,5.06%
same,Inhibition,Cryptococcus neoformans,-5.39%
Cc1c(O)c(=O)ccn1C [DEFERIPRONE],Inhibition,Klebsiella pneumoniae,3.55%
same,Inhibition,Candida albicans,4.97%
same,Inhibition,Cryptococcus neoformans,-5.92%
CC[C@@H](C(N)=O)N1CCCC1=O,Inhibition,Klebsiella pneumoniae,13.35%
same,Inhibition,Candida albicans,2.36%
same,Inhibition,Cryptococcus neoformans,-2.67%
COc1ccc(C(CN(C)C)C2(O)CCCCC2)cc1.Cl (stereo not given) [VENLAFAXINE HYDROCHLORIDE],Inhibition,Klebsiella pneumoniae,15.76%
same,Inhibition,Candida albicans,3.64%
same,Inhibition,Cryptococcus neoformans,-9.68%
CN1C(=O)CN=C(c2ccccc2)c2cc([N+](=O)[O-])ccc21 [NIMETAZEPAM],Inhibition,Klebsiella pneumoniae,13.4%
same,Inhibition,Candida albicans,0.89%
same,Inhibition,Cryptococcus neoformans,-7.7%
C[N+]1(C)CCN(c2ccccc2)CC1.[I-] [DIMETHYLPHENYLPIPERAZINIUM IODIDE],Inhibition,Klebsiella pneumoniae,19.04%
same,Inhibition,Candida albicans,2.58%
same,Inhibition,Cryptococcus neoformans,-7.47%
c1ccc(Cn2ccnc2)cc1,Inhibition,Klebsiella pneumoniae,8.34%
same,Inhibition,Candida albicans,2.99%
same,Inhibition,Cryptococcus neoformans,0.79%
Cl.O=C1CC[C@@]2(O)[C@H]3Cc4ccc(O)c5c4[C@@]2(CCN3CC2CC2)[C@H]1O5 [NALTREXONE HYDROCHLORIDE],Inhibition,Klebsiella pneumoniae,13%
same,Inhibition,Candida albicans,3.06%
same,Inhibition,Cryptococcus neoformans,0.92%
Cc1c(OCC(F)(F)F)ccnc1C[S+]([O-])c1nc2ccccc2[nH]1 (stereo not given) [LANSOPRAZOLE],Inhibition,Klebsiella pneumoniae,7.47%
same,Inhibition,Candida albicans,9.31%
same,Inhibition,Cryptococcus neoformans,-23.82%
CCCN1C[C@H](CSC)C[C@@H]2c3cccc4[nH]cc(c34)C[C@H]21.CS(=O)(=O)O [PERGOLIDE MESYLATE],Inhibition,Klebsiella pneumoniae,13.95%
same,Inhibition,Candida albicans,2.85%
same,Inhibition,Cryptococcus neoformans,-3.89%
C=C1C[C@@H]2[C@H](CC[C@]3(C)C(=O)CC[C@@H]23)[C@@]2(C)C=CC(=O)C=C12 [EXEMESTANE],Inhibition,Klebsiella pneumoniae,6.02%
same,Inhibition,Candida albicans,5.81%
same,Inhibition,Cryptococcus neoformans,-8.06%
C#C[C@]1(O)CC[C@H]2[C@@H]3CCC4=CC(=O)CC[C@@H]4[C@H]3CC[C@@]21C [NORETHINDRONE],Inhibition,Klebsiella pneumoniae,6.67%
same,Inhibition,Candida albicans,4.82%
same,Inhibition,Cryptococcus neoformans,0.28%
CC(NC(C)(C)C)C(=O)c1cccc(Cl)c1.Cl (stereo not given) [BUPROPION HYDROCHLORIDE],Inhibition,Klebsiella pneumoniae,2.52%
same,Inhibition,Candida albicans,4.99%
same,Inhibition,Cryptococcus neoformans,3.12%
COc1ccc2[nH]cc(CCN)c2c1 [5-METHOXYTRYPTAMINE],Inhibition,Klebsiella pneumoniae,5.41%
same,Inhibition,Candida albicans,3.97%
same,Inhibition,Cryptococcus neoformans,-39.41%
C#C[C@]1(OC(C)=O)CC[C@H]2[C@@H]3CCC4=CC(=O)CC[C@@H]4[C@H]3CC[C@@]21C [NORETHINDRONE ACETATE],Inhibition,Klebsiella pneumoniae,-0.71%
same,Inhibition,Candida albicans,6.32%
same,Inhibition,Cryptococcus neoformans,-4.57%
COc1cc2c(cc1OC)[C@@]13CCN4CC5=CCO[C@H]6CC(=O)N2[C@H]1[C@H]6[C@H]5C[C@H]43 [BRUCINE],Inhibition,Klebsiella pneumoniae,6.18%
same,Inhibition,Candida albicans,2.36%
same,Inhibition,Cryptococcus neoformans,-1.81%
Cn1c(=O)c2nc[nH]c2n(C)c1=O.O [THEOPHYLLINE],Inhibition,Klebsiella pneumoniae,1.07%
same,Inhibition,Candida albicans,3.65%
same,Inhibition,Cryptococcus neoformans,7.56%
CN(C)CCOc1ccc(/C(=C(/CCCl)c2ccccc2)c2ccccc2)cc1.O=C(O)CC(O)(CC(=O)O)C(=O)O [TOREMIFENE CITRATE],Inhibition,Klebsiella pneumoniae,8.47%
same,Inhibition,Candida albicans,1.73%
same,Inhibition,Cryptococcus neoformans,-7.47%
NC(=O)C[S+]([O-])C(c1ccccc1)c1ccccc1 (stereo not given) [MODAFINIL],Inhibition,Klebsiella pneumoniae,7.6%
same,Inhibition,Candida albicans,2.96%
same,Inhibition,Cryptococcus neoformans,-0.59%
Cc1ccc(-c2nc3ccc(C)cn3c2CC(=O)N(C)C)cc1.Cc1ccc(-c2nc3ccc(C)cn3c2CC(=O)N(C)C)cc1.O=C(O)C(O)C(O)C(=O)O [ZOLPIDEM TARTRATE],Inhibition,Klebsiella pneumoniae,6.38%
same,Inhibition,Candida albicans,4.32%
same,Inhibition,Cryptococcus neoformans,-1.23%
COC(=O)C[C@](O)(CCCC(C)(C)O)C(=O)O[C@@H]1C(OC)=C[C@]23CCCN2CCc2cc4c(cc2[C@H]13)OCO4 [OMACETAXINE MEPESUCCINATE],Inhibition,Klebsiella pneumoniae,9.21%
same,Inhibition,Candida albicans,3.16%
same,Inhibition,Cryptococcus neoformans,1.94%
O=C1Nc2ccc(Cl)cc2C(c2ccccc2Cl)=NC1O (stereo not given) [LORAZEPAM],Inhibition,Klebsiella pneumoniae,-5.27%
same,Inhibition,Candida albicans,5.15%
same,Inhibition,Cryptococcus neoformans,-2.1%
CCCCCNC(=N)N/N=C/c1c[nH]c2ccc(OC)cc12.O=C(O)/C=C\C(=O)O [TEGASEROD MALEATE],Inhibition,Klebsiella pneumoniae,6.68%
same,Inhibition,Candida albicans,0.86%
same,Inhibition,Cryptococcus neoformans,-67.8%
Br.Br.CN1CC[C@]2(c3cccc(O)c3)Cc3nc4ccccc4cc3C[C@H]2C1.O,Inhibition,Klebsiella pneumoniae,12.17%
same,Inhibition,Candida albicans,0.66%
same,Inhibition,Cryptococcus neoformans,2.37%
COc1ccc2[nH]cc(C3=CCNCC3)c2c1.COc1ccc2[nH]cc(C3=CCNCC3)c2c1.O=C(O)CCC(=O)O,Inhibition,Klebsiella pneumoniae,15.57%
same,Inhibition,Candida albicans,3.46%
same,Inhibition,Cryptococcus neoformans,-20.08%
CN1CCN2c3ncccc3Cc3ccccc3C2C1 (stereo not given) [MIRTAZAPINE],Inhibition,Klebsiella pneumoniae,5.61%
same,Inhibition,Candida albicans,4.27%
same,Inhibition,Cryptococcus neoformans,3.57%
CC(=O)OCC[N+](C)(C)C.[Cl-] [ACETYLCHOLINE CHLORIDE],Inhibition,Klebsiella pneumoniae,16.59%
same,Inhibition,Candida albicans,1.39%
same,Inhibition,Cryptococcus neoformans,-1.88%
CN1CCN(C(=O)O[C@H]2c3nccnc3C(=O)N2c2ccc(Cl)cn2)CC1 [ESZOPICLONE],Inhibition,Klebsiella pneumoniae,-5.59%
same,Inhibition,Candida albicans,0.3%
same,Inhibition,Cryptococcus neoformans,4.31%
COc1cc(CNC(=O)CCCC/C=C\C(C)C)ccc1O [ZUCAPSAICIN],Inhibition,Klebsiella pneumoniae,12.92%
same,Inhibition,Candida albicans,4.72%
same,Inhibition,Cryptococcus neoformans,-5.9%
COc1cc(-c2ccc(=O)[nH]n2)ccc1OC(F)F [ZARDAVERINE],Inhibition,Klebsiella pneumoniae,6.98%
same,Inhibition,Candida albicans,1.79%
same,Inhibition,Cryptococcus neoformans,1.74%
Oc1ncnc2[nH]ncc12 [ALLOPURINOL],Inhibition,Klebsiella pneumoniae,15.5%
same,Inhibition,Candida albicans,2.36%
same,Inhibition,Cryptococcus neoformans,-1.92%
CCCC(C)(COC(N)=O)COC(=O)NC(C)C (stereo not given) [CARISOPRODOL],Inhibition,Klebsiella pneumoniae,4.45%
same,Inhibition,Candida albicans,4.69%
same,Inhibition,Cryptococcus neoformans,4.79%
CN1CCN(C2=Nc3cc(Cl)ccc3Nc3ccccc32)CC1 [CLOZAPINE],Inhibition,Klebsiella pneumoniae,8.37%
same,Inhibition,Candida albicans,0.59%
same,Inhibition,Cryptococcus neoformans,-5.79%
CC(C)(C)NCC(O)c1cc(O)cc(O)c1.O=S(=O)(O)O (stereo not given),Inhibition,Klebsiella pneumoniae,12.1%
same,Inhibition,Candida albicans,2.97%
same,Inhibition,Cryptococcus neoformans,-9.43%
CC1CCC[C@H](O)CCCCCc2cc(O)cc(O)c2C(=O)O1 (stereo not given in full),Inhibition,Klebsiella pneumoniae,3.64%
same,Inhibition,Candida albicans,2.99%
same,Inhibition,Cryptococcus neoformans,-2.51%
Cl.O=C1c2cccc3c2[C@H](CCC3)CN1[C@@H]1CN2CCC1CC2 [PALONOSETRON HYDROCHLORIDE],Inhibition,Klebsiella pneumoniae,8.73%
same,Inhibition,Candida albicans,2.55%
same,Inhibition,Cryptococcus neoformans,-0.6%
CC[C@@H]1/C=C/C=C/C[C@H](C)[C@@H](O)[C@](C)(O)C(=O)[C@H](C)[C@@H](O)[C@H](C)C(=O)[C@H](C)[C@@H](O)[C@H](C)/C=C/C(=O)O[C@H]2[C@@H](C)[C@@H](CC1)O[C@@]1(CC[C@@H](C)[C@@H](C[C@H](C)O)O1)[C@@H]2C,Inhibition,Klebsiella pneumoniae,17.55%
same,Inhibition,Candida albicans,5.45%
same,Inhibition,Cryptococcus neoformans,-9.53%
C[C@H](CCC(=O)O)[C@H]1CC[C@H]2[C@@H]3C(=O)C[C@@H]4CC(=O)CC[C@]4(C)[C@H]3CC(=O)[C@]12C [DEHYDROCHOLIC ACID],Inhibition,Klebsiella pneumoniae,5.88%
same,Inhibition,Candida albicans,3.92%
same,Inhibition,Cryptococcus neoformans,2.23%
C[C@]12CCC(=O)C[C@@H]1CC[C@@H]1[C@@H]2CC[C@@]2(C)[C@H]1CC[C@]2(C)O [MESTANOLONE],Inhibition,Klebsiella pneumoniae,3.85%
same,Inhibition,Candida albicans,11.7%
same,Inhibition,Cryptococcus neoformans,4.57%
CC(COc1ccccc1)N(CCCl)Cc1ccccc1.Cl (stereo not given) [PHENOXYBENZAMINE HYDROCHLORIDE],Inhibition,Klebsiella pneumoniae,17.18%
same,Inhibition,Candida albicans,4.97%
same,Inhibition,Cryptococcus neoformans,-10.83%
CN(C)CCc1c[nH]c2ccc(C[C@H]3COC(=O)N3)cc12 [ZOLMITRIPTAN],Inhibition,Klebsiella pneumoniae,7.51%
same,Inhibition,Candida albicans,2.65%
same,Inhibition,Cryptococcus neoformans,0.25%
